BAZ2B inh: BAZ2B (human) inhibition | Q9UIF8 | 4.4% of 360,000 active | Potency, µM (series often up to 114 µM), for the others: at the highest dose activity change, negative = inhibition, actives largely listed as inhibitors | AID 504333 | AlphaScreen BAZ2B-H3K14Ac peptide displacement; note: % is set by controls: 0 for no effect and ±100 for the full control effect; nearly all actives have a fitted effect of over 60% in size
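Protein-peptide AlphaScreen: BAZ2B 50 nM, b-H3K14Ac 50 nM, 1x PBS pH 7.4 + 0.01% Tween-20. Preincubation 30 min RT; cpd 30 min RT (top 110 uM); beads 20 min RT, light-protected.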
HP1b chromo inh: HP1-beta chromodomain-methylated histone interaction inhibition | P83916 | AlphaScreen HP1-beta / biotin-H3K9me3 peptide binding | Potency, µM (highest dose often 114 µM), for inactives: at the top dose activity change, negative = inhibition, most hits filed as inhibitors | 0.56% of 390,000 active | AID 540317; note: nearly all actives have a fitted effect of over 70% in size
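AlphaScreen: HP1-beta (50 nM) preformed 30 min with biotin-H3(1-18)K9me3 peptide (50 nM) in PBS pH 7.4, 0.01% Tween-20. Compound added for 30 min at RT, then streptavidin donor/nickel chelate acceptor beads (10 ug/mL) for 30 min.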
G9a inh: blocks human histone lysine methyltransferase G9a; 8.8% of 350,000 active; Q96KQ7; G9a H3K9 monomethylation, AlphaScreen, 2 h; Potency, µM (highest dose often 102 µM), inactives show at the top dose activity, negative = inhibition, hits mostly inhibitors; note: % is set by controls: 0 for no effect and ±100 for the full control effect; nearly all actives have a fitted effect of over 75% in size
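Step 1: enzyme (final 20 nM) with compound, 15 min RT. Step 2: substrate peptide 500 nM and SAM 20 uM, 2 h RT. Step 3: anti-H3K9me1 antibody and AlphaScreen beads, 10 min, then plate read.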
L3MBTL1 inh: inhibitors of human L3MBTL1 | Potency, µM (series often up to 57.1 µM), for inactives: at the highest dose activity, negative = inhibition, actives largely listed as inhibitors | AlphaScreen L3MBTL1–H3K9me1 peptide binding | AID 485360 | Q9Y468 | 0.66% of 230,000 active; note: % is set by controls: 0 for no effect and ±100 for the full control effect; nearly all actives have a fitted effect of over 60% in size
Target sequence (Q9Y468 whole entry, looked up): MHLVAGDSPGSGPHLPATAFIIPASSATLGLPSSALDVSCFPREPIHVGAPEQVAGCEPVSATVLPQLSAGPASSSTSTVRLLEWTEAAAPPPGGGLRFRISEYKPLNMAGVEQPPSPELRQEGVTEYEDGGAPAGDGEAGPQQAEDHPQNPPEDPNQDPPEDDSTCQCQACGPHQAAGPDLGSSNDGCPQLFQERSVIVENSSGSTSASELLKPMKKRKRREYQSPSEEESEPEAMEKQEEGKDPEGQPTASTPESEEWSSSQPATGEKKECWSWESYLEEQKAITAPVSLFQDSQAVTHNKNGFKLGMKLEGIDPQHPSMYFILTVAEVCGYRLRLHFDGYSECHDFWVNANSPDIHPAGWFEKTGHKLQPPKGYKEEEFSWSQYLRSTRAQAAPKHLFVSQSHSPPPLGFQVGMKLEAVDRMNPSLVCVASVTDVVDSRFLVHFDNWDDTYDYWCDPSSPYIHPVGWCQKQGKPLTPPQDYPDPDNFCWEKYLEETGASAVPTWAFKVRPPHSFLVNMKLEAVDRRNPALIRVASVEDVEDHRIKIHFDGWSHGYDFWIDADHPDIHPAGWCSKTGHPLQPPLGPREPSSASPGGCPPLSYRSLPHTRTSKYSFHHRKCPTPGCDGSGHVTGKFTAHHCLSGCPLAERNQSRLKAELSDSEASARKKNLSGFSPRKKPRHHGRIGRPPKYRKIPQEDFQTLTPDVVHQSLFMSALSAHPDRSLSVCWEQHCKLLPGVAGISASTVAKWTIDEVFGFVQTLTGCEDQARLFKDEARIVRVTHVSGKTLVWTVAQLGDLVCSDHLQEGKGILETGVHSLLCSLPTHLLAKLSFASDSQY
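AlphaScreen proximity signal between nickel-chelate acceptor and streptavidin donor beads (final 10 ug/mL) reports binding of 50 nM L3MBTL1 to 75 nM biotin-H3 K9me1 peptide; complex incubated with compounds 30 min at room temperature; cefsulodin titration as control.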
Sfp inh: inhibitors of Bacillus subtilis Sfp phosphopantetheinyl transferase | Q9F4F7 | Biochemical Sfp PPTase activity, qHTS | Potency, µM, for the others: largest response in the series, negative = inhibition, usual class: inhibitors | 3.5% of 310,000 active | AID 1490;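 note: the enzyme is Sfp with the accession as filed and its product quenches rhodamine fluorescence; 0% = enzyme reaction without inhibitor and -100% = no enzyme wells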
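Buffer: 50 mM Hepes-Na pH 7.6, 10 mM MgCl2, 0.01% Nonidet P-40, 0.01% BSA. Enzyme 15 nM, pre-exposed to compound 15 min; substrates then added and fluorescence change tracked over 30 min.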
JMJD2A Tudor inh: inhibitors of human JMJD2A Tudor domain; Potency, µM (top dose mostly 114 µM), for the others: at the top dose activity change, negative = inhibition, actives largely listed as inhibitors; AID 504339; O75164; AlphaScreen JMJD2A-Tudor / H3K4me3 peptide binding; 4.4% of 390,000 active; note: % is set by controls: 0 for no effect and ±100 for the full control effect; nearly all actives have a fitted effect of over 50% in size
Starred values were filed as active, the others as inactive; ? = inconclusive; nt = no result shown; [ ] = another dose, or the depositor's remark. In the library only some 12% were active in any assay of this set; here they are far more common. Calls come from the whole dose curve; as a rule, active = well fitted curve in the direction sought with a large enough effect; inconclusive = small, poorly fitted or top-dose-only effect, or another doubt; inactive = no such curve, though single readings can be large; an effect the other way counts as inactive or inconclusive. Potency is the fitted concentration of half-maximal effect.

SMILES	BAZ2B inh	HP1b chromo inh	G9a inh	L3MBTL1 inh	Sfp inh	JMJD2A Tudor inh
O=C(Nc1cccnc1)c1cc(-c2ccc(Cl)cc2Cl)on1	-15.8%	16.3%	-10.9%	nt	20.6%	-15.5%
CCc1ccc(NC(=O)CSC2=Nc3ccccc3C3=NC(CC(=O)NCc4cccs4)C(=O)N23)cc1 (stereo not given)	-14.7%	23.2%	-1.8%[59 µM]	nt	nt	-18.7%
CC[C@H](C)[C@@H]1NC(=O)c2cc([N+](=O)[O-])cc(F)c2NCCCC[C@@H](C(N)=O)NC(=O)[C@H](CC(N)=O)NC1=O	-2.3%	35.9%	?	3.4%	6.9%	-20.4%
CCOC(=O)N1CCN(c2c(Nc3ccc4c(c3)OCCO4)c(=O)c2=O)CC1	-18.9%	73.5%	?	nt	11.3%	-12.1%
Cc1cc(OCCN2CCC(Cc3ccccc3)CC2)ccc1[N+](=O)[O-]	?	?	39.8µM*	nt	-24.2%	?
COc1ccc(C2c3ccc4ccccc4c3Oc3ncn(CCCO)c(=N)c32)cc1 (stereo not given)	70.8µM*	7.3%	-12.9%[59 µM]	5.9%	?	-32.8%
O=C(O)Cc1cccc(=O)c(O)c1C(=O)O	nt	39.8µM*	nt	nt	nt	1.12µM*
CC(=O)c1c(C)n(-c2cccc(Cl)c2)c2ccc(O)cc12	0.0%	7.6%	35.5µM*	nt	-17.6%	-20.3%
Cc1cc(C)c2c(n1)SCCN2C(=O)Nc1ccc(C(=O)Nc2ccc(C(C)C)cc2)cc1	-6.5%	13.9%	-21.9%[59 µM]	nt	nt	-6.9%
Cc1cn(C2CCCCO2)c(=O)nc1NO (stereo not given)	nt	14.1%	nt	nt	nt	89.1µM*
CCCC(c1nnnn1Cc1cccs1)N1CCN(c2ccc(OC)cc2)CC1 (stereo not given)	44.7µM*	?	17.8µM*	-19.6%	-1.6%	?
CC(=O)Nc1ccc(N2C(=O)CSC2c2cccc([N+](=O)[O-])c2)cc1 (stereo not given)	-23.8%	27.2%	0.5%	11.9%	19.8%	1.7%
CC(=O)Nc1c(C)nn(-c2ccccc2)c1N1CCC(C(=O)Nc2ccccc2F)CC1	7.2%	17.4%[57 µM]	5.0%[59 µM]	nt	nt	-21.8%
C/C(CCc1ccc2c(c1)OCO2)=N\NC(=O)c1ccccc1	-0.1%	-0.2%	-5.6%[59 µM]	0.7%	1.2%	-22.5%
COc1cc(/C(C)=N/NC(=O)C(O)(c2ccccc2)c2ccccc2)ccc1O	-9.0%	14.8%	-9.8%[59 µM]	3.5%	?	-14.4%
C/C(=N/NS(=O)(=O)c1cccc([N+](=O)[O-])c1)c1c[nH]c2ccccc12	50.1µM*	5.4%	25.1µM*	nt	-25.6%	-24.5%
CCSc1nc(N)c(C#N)c(-c2ccccc2Cl)c1C#N	11.0%	59.0%	15.8µM*	nt	9.9%	0.7%
O=C(c1ccc(-c2ccccc2)cc1)N1CCN(Cc2ccccn2)CC1	?	13.1%	39.8µM*	-6.0%	10.3%	?
CNC(=O)C(N)CSC(C)C1=C(C)c2cc3[n-]c(cc4nc(cc5[n-]c(cc1n2)c(C)c5CCC(=O)O)C(CCC(=O)O)=C4C)c(C)c3C(C)SCC(N)C(=O)NC.[Fe+2] (stereo not given)	nt	nt	-35.6%[12.7 µM]	nt	-1.8%	nt
O=C(CCN1Cc2ccccc2C1)c1ccc2c(c1)OCCO2	-11.9%	13.6%	8.91µM*	0.8%	?	?
Cc1cc2c(nc1C)CCCN2CC(O)CN1CCCc2nc(C)c(C)cc21	nt	nt	nt	nt	-0.4%	nt
COCc1nc2cccnc2n1C1CCN(S(=O)(=O)N(C)C)CC1	1.2%	-11.3%	4.1%[59 µM]	nt	nt	-15.9%
CCC(C)C(=O)O[C@H]1C[C@@H](C)C=C2C=C[C@H](C)[C@H](CC[C@@H]3C[C@@H](O)CC(=O)O3)C21 (stereo not given in full)	nt	nt	nt	nt	8.2%	nt
COc1ccc(C2C3=C(CC(C)(C)CC3=O)Oc3ncn(Cc4ccco4)c(=N)c32)cc1 (stereo not given)	50.1µM*	23.9%	?	-6.3%	10.4%	?
CCN(CCO)Cc1cc(=O)oc2cc3c(cc12)CCC3	-24.8%	36.8%	39.8µM*	0.4%	9.2%	-3.6%
SMILES	BAZ2B inh	HP1b chromo inh	G9a inh	L3MBTL1 inh	Sfp inh	JMJD2A Tudor inh
O=C(CSc1nc(-c2ccccc2)[nH]c1-c1ccccc1)Nc1ccc2c(c1)OCO2	56.2µM*	?	22.4µM*	nt	nt	?
O=C(CSc1nnc(-c2ccccc2)n1-c1ccc(Cl)cc1)NNC(=S)Nc1ccccc1	-4.9%	31.5%	10µM*	-2.4%	6.3%	-6.4%[57.1 µM]
CCOc1ccccc1NC(=O)COc1coc(CN2CCc3ccccc3C2)cc1=O	?	30.2%	8.3%[0.501 µM]	-3.9%	nt	-23.3%
Cn1cccc1CC(=O)N/N=C\c1ccccc1	-31.2%	7.0%	-42.8%	-11.7%	10.5%	-19.2%
O=c1c(-c2ccc(F)cc2)nc2cnc(N3CCOCC3)nc2n1CCc1ccccc1	nt	nt	7.6%[0.501 µM]	nt	1.0%	nt
COc1cccc(-c2cc(C(F)(F)F)nc(-n3nc(C)c(Br)c3C)n2)c1	16.1%	86.3%	-12.1%[59 µM]	nt	nt	11.6%
CCOc1ccc(S(=O)(=O)Nc2nc3ccc(OC)cc3s2)cc1	0.1%	39.0%	?	nt	16.2%	-9.3%
Cc1ccc(C(=O)NNC(=O)C(C)Sc2nc(N)cc(N)n2)cc1 (stereo not given)	-2.4%	36.0%	-35.8%[59 µM]	9.0%	1.5%	1.8%
O=S1(=O)c2ccccc2N(Cc2ccccc2)c2ccccc21	-14.8%	?	-5.3%[59 µM]	nt	nt	-22.0%
CC1=C(C(=O)OCc2ccccc2)C(c2ccccc2Cl)NC(=O)N1CCCCCC(=O)O (stereo not given)	-30.7%	24.1%	79.4µM*	-13.0%	3.1%	-4.2%
CCN(CC)C(=O)[C@@]1(c2ccccc2)C[C@@H]1CN	nt	nt	9.1%[12.7 µM]	nt	2.8%	nt
Cc1[nH]c2ccc(-c3nnc(SCC(=O)c4ccc(F)cc4)o3)cc2c1C	5.2%	12.0%	?	-1.9%	2.9%	-10.1%
CC(C)CN(CC(C)C)c1ccc(/C=N/n2cnnc2)cc1[N+](=O)[O-]	?	?	?	-15.4%	-15.7%	44.7µM*
O=C(NCC1COc2ccccc2O1)c1ccccc1 (stereo not given)	7.5%	47.0%	-1.0%	2.6%	-6.5%	-3.2%
Cc1cccc(-n2c(=S)[nH]c3sc4c(c3c2=O)CCc2ccccc2-4)c1	?	7.08µM*	?	nt	6.1%	?
Cc1ccc(C(=O)NCC2CCCN2S(=O)(=O)c2cccs2)cc1C (stereo not given)	8.4%	1.5%	-1.7%	-2.4%	nt	-21.4%
O=C(N/N=C/c1sc(=O)n(-c2ccccc2)c1Cl)c1ccncc1	0.0%	14.1%	50.1µM*	5.7%	-16.8%	-14.9%
CSC1=C(C#N)C(=O)NC(c2ccc(Cl)cc2)S1 (stereo not given)	?	-4.0%	31.6µM*	nt	-13.8%	-19.7%
COc1ccc(N2CCN(CCC(=O)c3ccc4ccccc4c3)CC2)cc1	?	-9.7%	10µM*	nt	-8.7%	?

Bioassay records from PubChem.
